Several values for one entry are separate records, joined by “and”; a condition that tells them apart may be missing. Identical values can stand only once. Among all 340,000 compounds or so, about 6,200 (1.8%) were called active. About 10% were inconclusive and are not listed. Calls follow the shape of the dose curve; as a rule, active = well fitted activation curve with a large enough effect; inconclusive = small, poorly fitted or top-dose-only effect; inactive = no such curve, though single readings can be large or run the other way. What follows is part of a selection rich in actives, with near analogues and random picks from the rest. A call without a number means that no potency is given here. Some structures have more than one record in an assay (separate samples or runs), and their calls can disagree.
assay: A quantitative high throughput screen for small molecules that induce DNA re-replication in SW480 colon adenocarcinoma cells.; also: nearly all actives have a fitted effect of over 55% in size; details: Hoechst DNA content imaging, 48 h; series mostly up to 46.1 µM
How it was run: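 Readout is total intensity of Hoechst-stained nuclei, excited at 405 nm and collected at 500-530 nm. Compound treatment lasted 48 hr at 37 C in 5% CO2 before staining.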
Potency is read from the fitted curve at half-maximal effect.

Row | SMILES | Potency | re-replication activation
1 | CCCC(O)(c1ccccc1)C(c1ccccc1)c1ccccn1 (configuration not stated) | inactive | –
2 | COc1ccccc1NC(=O)CN(c1ccccc1OC)S(=O)(=O)c1ccccc1 | inactive | –
3 | COCC(=O)N=Nc1c(O)[nH]c2ccccc12 | inactive | –
4 | COc1ccc(CNc2nc(NCc3ccc(OC)cc3)c3ncn(C4CCCC4)c3n2)cc1 | 4.61 µM (active) | –
5 | CCCN(C(=O)COC(=O)CNS(=O)(=O)c1ccc(NC(C)=O)cc1)C1CCS(=O)(=O)C1 (configuration not stated) | inactive | –
6 | CC/C(=C\c1ccc(Cl)cc1)c1ccncc1 | inactive | –
7 | CC(=O)C[C@H](O)CC(=O)[C@@H]1OC(=O)[C@@H](C)C/C=C\Cc2ccccc21 | inactive | –
8 | CCN1CCN(c2cc3nc(C)n(Cc4ccccc4)c(=O)c3cc2NC(=O)c2ccccc2F)CC1 | 8.2 µM (active) | –
9 | Cc1cc(Nc2ccc(Cl)cc2)nc(N2CCOCC2)n1 | inactive | –
10 | CC(C)(C)c1nnc2sc(SCC(O)=C(C#N)c3nc4ccccc4[nH]3)nn2c1=O | inactive | –
11 | O=C1N[C@@H](c2ccccc2)COC(=O)[C@H](Cc2ccc(F)cc2)C/C=C\C[C@@H]1CC(=O)N(CCO)Cc1ccccc1 | inactive | –
12 | CC(CNC(=O)Cn1cnc2c(OCc3ccccc3)ncnc21)c1ccccc1 (configuration not stated) | inactive | –
13 | O=C(COC(=O)c1cccnc1Cl)NC(=O)NC1CCCCC1 | inactive | –
14 | CC(=O)Nc1nonc1-c1nc2ccccc2n1Cc1ccccn1 | inactive | –
15 | CCO[C@H]1OC(C(=O)NCc2ccccc2)=C[C@@H](c2coc3ccccc3c2=O)[C@@H]1CCCO | inactive | –
16 | CC(=O)NC(=O)c1ccccc1O | inactive | –
17 | Cc1sc2nc(SCCO)n(-c3ccccc3)c(=O)c2c1C | inactive | –
18 | O=C(NN=Cc1ccccc1O)NN=Cc1ccccc1O | 16.4 µM (active) | –
19 | O=C(Nc1ccc2nc3n(c(=O)c2c1)CCCC3)c1ccc(Cl)nc1 | inactive | –
20 | O=C(Cc1cccc2ccccc12)NCCC1=CCCCC1 | inactive | –
21 | COCCN(C(=O)CSCc1ccc(C)cc1)c1c(N)n(CC(C)C)c(=O)[nH]c1=O | inactive | –
22 | O=C(O)CC1=C(Nc2ccccc2)C(=O)N(c2ccccc2)C1c1ccc(Cl)cc1 (configuration not stated) | inactive | –
23 | NC(=O)c1ccccc1N(Cc1ccccc1)S(=O)(=O)c1ccccc1 | inactive | –
24 | c1ccc2c(c1)OC1OC2Oc2ccccc21 | inactive | –
25 | CN(C)S(=O)(=O)c1cc(C(=O)Nc2ccn(C)n2)c(Cl)cc1Cl | inactive | –

Row | SMILES | Potency | re-replication activation
26 | CCC1=Nc2cc(C(=O)NCCCN3CCOCC3)ccc2Sc2ccc(Br)cc21 | inactive | –
27 | CCCCCCc1cc2cc(-c3nnc(-c4ccccc4)o3)c(=O)oc2cc1O | 3.55 µM (active) | –
28 | O=C(COC(=O)c1ccc(F)cc1)Nc1ccc2c(c1)OCO2 | inactive | –
29 | C/[N+]([O-])=C\c1ccc([N+](=O)[O-])o1 | 14.6 µM (active) | –
30 | COc1ccc(-c2cc(C(F)(F)F)nc(NCc3cccnc3)n2)cc1 | inactive | –
31 | c1ccc(CNc2ncnc3[nH]ncc23)cc1 | inactive | –
32 | O=C1c2ccccc2C(=O)N1CCCCCCN1C(=O)c2ccccc2C1=O | inactive | –
33 | O=C(CNC(=O)c1ccco1)NNC(=O)c1ccc(Br)cc1 | inactive | –
34 | COc1ccc(C)cc1NC(=O)CN1c2cccc3cccc(c23)S1(=O)=O | inactive | –
35 | CCOc1cc(-c2cc(-c3ccc(NC(C)=O)cc3)nc(N)c2C#N)ccc1O | inactive | –
36 | CCN(CC)C(=O)c1sc2nc(-c3ccccc3)ccc2c1N | 20.6 µM (active) | –
37 | COc1cc2c(cc1OC)C1C(=O)c3cc(OS(C)(=O)=O)c(OC)cc3C1N(C)C2=O (configuration not stated) | 7.31 µM (active) | –
38 | C=CCN(CC=C)S(=O)(=O)c1ccc(C(=O)Nc2nc3c(s2)CCc2ccccc2-3)cc1 | 14.6 µM (active) | –
39 | Cc1ccc(NC(=O)C(C)OC(=O)C2CC3CCCC(C2)C3=O)cc1S(=O)(=O)N1CCOCC1 (configuration not stated) | inactive | –
40 | CC(C)(C)OC(=O)C1=C(CO)CS[C@@H]2[C@H](NC(=O)Cc3ccccc3)C(=O)N12 | inactive | –
41 | S=C(NCC1COc2ccccc2O1)Nc1ccc(Br)cc1 (configuration not stated) | inactive | –
42 | COC1=CC(=O)OC(c2ccc(OC)cc2)C1 (configuration not stated) | inactive | –
43 | CC(C)c1nccn1S(=O)(=O)c1cc([N+](=O)[O-])ccc1Cl | inactive | –
44 | O=C(COc1ccc([N+](=O)[O-])cc1Cl)Nc1ccc2[nH]c(=O)[nH]c2c1 | inactive | –
45 | CN(C)CCCn1c(N)c(C#N)c2nc(C#N)c(C#N)nc21 | 16.4 µM (active) | –
46 | O=C(CSc1cccc[n+]1[O-])c1ccc(Cl)cc1 | inactive | –
47 | CC(C)NC(=O)Nc1cccc2c1O[C@@H](CN(C)S(=O)(=O)c1ccc(F)cc1)[C@@H](C)CN([C@H](C)CO)C2=O | inactive | –
48 | COC1=CC(=O)OC(C)(c2ccccc2)C1 (configuration not stated) | inactive | –
49 | Cc1cc(C)nc(S/C=C/C(=O)c2ccccc2)n1 | 4.61 µM (active) | –
50 | Cc1cc(NC(=O)C(C)SCC(=O)Nc2cccc(S(=O)(=O)N3CCCCCC3)c2)no1 (configuration not stated) | inactive | –

Row | SMILES | Potency | re-replication activation
51 | CCN1CCN(CCNC(=O)c2ccc(/C=C3/Sc4ccccc4N(Cc4cccc(C)c4)C3=O)cc2)CC1 | 20.6 µM (active) | –
52 | CCC(=O)/C(=C(/O)c1ccccc1)c1nc2ccccc2[nH]1 | inactive | –
53 | CN(C)C(=O)CCc1ccc2c3c([nH]c2c1)[C@]1(C)[C@@H](C(=O)N2CCOCC2)C[C@H](CC(=O)NCCc2ccccn2)C(=O)N1CC3 | inactive | –
54 | COc1ccc(CNC(=O)COC(=O)C2=Cc3ccccc3OC2)cc1 | inactive | –
55 | O=C(CCC(=O)N1CCN(S(=O)(=O)c2ccc(Cl)cc2)CC1)NCc1cccc(C(F)(F)F)c1 | inactive | –
56 | COc1cc(C(=O)OCC(=O)NC23CC4CC(CC(C4)C2)C3)cc(OC)c1OC | inactive | –
57 | Cc1cc(-c2n[nH]c(=S)n2/N=C/C(Br)=C/c2ccccc2)n[nH]1 | 6.51 µM (active) | –
58 | Cc1noc(C)c1NC(=O)Nc1ccc2c(c1)C(=O)N([C@H](C)CO)C[C@H](C)[C@@H](CN(C)C(=O)Nc1ccc(C(F)(F)F)cc1)O2 | inactive | –
59 | CCOc1cc2c(cc1OCC)C(C(=O)O)C(c1ccc(OC)c(O)c1)N(C)C2=O (configuration not stated) | – | -13.5% [at 9.22 µM] (inactive)
60 | COc1ccccc1-n1c(CNC(=O)c2ccccc2)nnc1SCC(=O)Nc1nnc(C)s1 | inactive | –
61 | COC(=O)Cc1csc(/N=C/c2c(O)n(-c3cccc(C(F)(F)F)c3)c(=O)c3ccccc23)n1 | inactive and 11.6 µM (active) | –
62 | CCC(=O)Nc1sc(C(=O)Nc2ccccc2)c(C)c1C(=O)OC | 20.6 µM (active) | –
63 | CC1CCCCC12NC(=O)N(CC(=O)OCc1c(F)cccc1Cl)C2=O (configuration not stated) | inactive | –
64 | CCCCN1C(=O)/C(=C2/C=CC=CN2C)SC1=S | inactive | –
65 | CCC(=O)Nc1sc(C(=O)N2CCCCC2)c(C)c1C#N | inactive | –
66 | COC(=O)Cc1csc(Nc2c(C)n(C)n(-c3ccccc3)c2=O)n1 | inactive | –
67 | Cc1c[n+]([O-])ccc1[N+](=O)[O-] | inactive | –
68 | COc1ccccc1NC(=O)C1CCCN1S(=O)(=O)c1ccc(Cl)cc1 (configuration not stated) | inactive | –
69 | Cc1nc2ccccc2c(C(=O)O)c1-c1ccccn1 | inactive | –
70 | Cc1cc(C(=O)COc2ccc(Br)cc2F)c(C)n1C1CC1 | inactive | –
71 | COc1ccc(NC(=O)CN(C)C(=O)c2cccc(S(=O)(=O)N3CCN(c4ccccc4)CC3)c2)cc1 | inactive | –
72 | O=c1c2ccccc2ncn1CCc1ccncc1 | inactive | –
73 | CC[C@]12c3[nH]c4ccc(Cl)cc4c3CCN1C(=O)[C@@H](CC(=O)NCCN1CCOCC1)C[C@@H]2C(=O)N1CCN(C(=O)C2CC2)CC1 | inactive | –
74 | CCC(=O)Nc1ccc(C(=O)N2CCN(C(=O)c3ccco3)CC2)cc1 | inactive | –
75 | COc1ccc(CCC(=O)Nc2ccc(Cl)c(S(=O)(=O)N3CCOCC3)c2)cc1OC | inactive | –

Row | SMILES | Potency | re-replication activation
76 | CCCCN(C)C(=O)C1CCN(Cc2ccccn2)CC1 | – | -0.529% [at 9.22 µM] (inactive)
77 | N=C1c2ccccc2-c2ccccc21 | inactive | –
78 | N#Cc1nc(-c2cccc3ccccc23)oc1N | inactive | –
79 | COc1ccc(CS(=O)/C(Cl)=C(/Cl)C(=O)Nc2ccc(OC)nc2)cc1 (configuration not stated) | 0.259 µM (active) | –
80 | COc1ccc2c(c1OC)C(=O)OC2Nc1nc(-c2ccccc2)cs1 (configuration not stated) | 6.51 µM (active) | –
81 | CC(C)C(NC(=O)c1c(F)cccc1F)C(=O)NNC(=O)c1ccccc1 (configuration not stated) | inactive | –
82 | Cc1ccc(S(=O)(=O)c2nnn3c2nc(N2CCN(c4ccccn4)CC2)c2ccccc23)cc1 | inactive | –
83 | O=C(CSc1cccc[n+]1[O-])c1ccc(-c2ccccc2)cc1 | 2.82 µM (active) | –
84 | NC(=O)C1(Nc2ccc([N+](=O)[O-])cc2)CCCC1 | inactive | –
85 | CCOc1ccccc1N1CCN(C(=O)c2ccc3[nH]c(C)c(C)c3c2)CC1 | 18.4 µM (active) | –
86 | CCCCCCOc1ccc(OC(=O)c2cccnc2)cc1 | 8.2 µM (active) | –
87 | Clc1ccc(CN2CCN(/N=C/c3cccnc3)CC2)cc1 | inactive | –
88 | Cc1cc(C)nc(N/N=C/c2c(C)oc3ccccc23)n1 | inactive | –
89 | O=[N+]([O-])c1ccc(N=NNc2ccc([N+](=O)[O-])cc2)cc1 | inactive | –
90 | COC(=O)CSC1=C(C#N)C(c2ccccc2OC)C(C(=O)OC)C(=O)N1 (configuration not stated) | – | 0.322% [at 9.22 µM] (inactive)
91 | C=CC[C@H](CC(=O)NCCO)C(=O)N[C@@H](COC(=O)[C@@H](CC=C)Cc1ccc(F)cc1)Cc1c[nH]c2ccccc12 | inactive | –
92 | O=c1nc(NO)ccn1C1CCCO1 (configuration not stated) | inactive | –
93 | COc1cc(OC)cc(-c2c(C#Cc3ccsc3)c3cc(-c4ccc(OC)cc4F)ccc3n2C)c1 | inactive | –
94 | CCCCC[C@@H]1C=C(C(=O)O)[C@H](c2ccc(C#N)cc2)N1S(=O)(=O)c1ccc(C)cc1 | inactive | –
95 | CC(C)(C)OC(=O)C[C@@H]1C/C=C\C[C@@H](CC(=O)N[C@@H](CO)Cc2ccccc2)C(=O)N2CCC[C@H]2COC1=O | inactive | –
96 | CCOc1ccc2ccccc2c1/C=N/NC(=O)c1c(C)cc(C)[nH]c1=O | 23.1 µM (active) | –
97 | O=C(NCC1CCCO1)c1cc2c([nH]c3ccccc32)c(-c2ccc(F)cc2)n1 (configuration not stated) | inactive | –
